# Data from PubChem BioAssay (NCATS).
# Inconclusive results are not listed. The source made the active and inactive calls. The call rests on the fitted dose curve; in most records, active means well fitted inhibition curve with a large enough effect; inconclusive means small, poorly fitted or top-dose-only effect; inactive means flat fitted curve, though single readings scatter.
# Biological target: Ubiquitin carboxyl-terminal hydrolase 1 (Homo sapiens) (UniProt O94782)
# Experiment: Inhibitors of USP1/UAF1: Pilot qHTS (AID 504865); further: nearly all actives have a fitted effect of over 35% in size;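 on activity change, negative = inhibition: rhodamine fluorescence freed from ubiquitin-rhodamine substrate followed over time; top concentration of the series differs between compounds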
# Conditions: purified USP1/UAF1, Ub-rhodamine cleavage fluorescence; series mostly up to 114 µM; activity change, negative = inhibition: at the top concentration
# In short: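 1nM USP1/UAF1 + cpd, 15 min RT; start w/ Ub-Rho 150nM final; kinetic FL 480/540 nm, 6 reads q60 s. Buffer 50mM HEPES pH 7.8, 0.5mM EDTA, 1mM TCEP, 0.01% Tween-20, 0.1 mg/ml BSA.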
# On the % scale 0 is the no-effect control and ±100 the full control effect; potency means the concentration at half of the fitted maximal effect.
# Sequence of Ubiquitin carboxyl-terminal hydrolase 1 (Homo sapiens) (O94782 whole entry, looked up): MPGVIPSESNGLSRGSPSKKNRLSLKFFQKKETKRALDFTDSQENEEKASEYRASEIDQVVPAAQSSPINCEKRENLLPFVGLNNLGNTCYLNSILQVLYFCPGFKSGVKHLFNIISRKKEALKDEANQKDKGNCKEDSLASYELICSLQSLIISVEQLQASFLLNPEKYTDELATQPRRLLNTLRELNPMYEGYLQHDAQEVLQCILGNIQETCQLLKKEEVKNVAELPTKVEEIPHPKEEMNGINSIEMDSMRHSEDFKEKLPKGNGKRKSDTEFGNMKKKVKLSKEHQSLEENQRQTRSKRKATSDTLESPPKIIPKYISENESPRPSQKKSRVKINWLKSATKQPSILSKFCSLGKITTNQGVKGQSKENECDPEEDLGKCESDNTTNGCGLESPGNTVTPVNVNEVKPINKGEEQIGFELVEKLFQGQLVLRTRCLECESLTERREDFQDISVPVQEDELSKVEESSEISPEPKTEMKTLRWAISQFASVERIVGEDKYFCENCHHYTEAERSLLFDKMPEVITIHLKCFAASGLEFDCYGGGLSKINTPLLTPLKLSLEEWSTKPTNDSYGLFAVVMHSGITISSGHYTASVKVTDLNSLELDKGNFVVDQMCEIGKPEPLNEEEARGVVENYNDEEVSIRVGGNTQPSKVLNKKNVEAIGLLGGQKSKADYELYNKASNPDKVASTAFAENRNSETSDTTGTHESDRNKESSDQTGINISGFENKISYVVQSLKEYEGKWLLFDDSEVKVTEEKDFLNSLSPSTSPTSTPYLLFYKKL
Structure (SMILES),"activity change, negative = inhibition",Potency
CCCOC(=O)c1ccccc1O,-2.68% (inactive),
CC(C)OC(=O)Nc1ccc2nc(-c3cscn3)[nH]c2c1,-12.6% (inactive),
NC(=O)[C@H]1O[C@@H](O)[C@H](O)[C@@H](O)[C@@H]1O,-0.256% (inactive),
NCC[C@H](O)C(=O)N[C@@H]1C[C@H](N)[C@@H](O[C@H]2O[C@H](CN)[C@@H](O)[C@H](O)[C@H]2O)[C@H](O)[C@H]1O[C@H]1O[C@H](CO)[C@@H](O)[C@H](N)[C@H]1O,0.456% (inactive),
C=CCOc1ccc(CC(=O)O)cc1Cl,-5.02% (inactive),
Cc1ccc(C(C)(C)c2ccc(C)cc2)cc1,-9.44% (inactive),
CC(=O)Oc1cccc(C(=O)O)c1OC(C)=O,-9.59% (inactive),
O=C(O)COc1ccccc1/C=N/NC(=O)c1ccncc1,-6.34% (inactive),
CNC(=O)C[C@@H](N)C(=O)N[C@@H](C(=O)N[C@@H]1C(=O)N2[C@@H]1SC(C)(C)[C@@H]2C(=O)O)c1ccc(O)cc1,1.41% (inactive),
CCOC(=O)[C@@H](N)CS,3.9% (inactive),
CCN(CC)C(=O)c1cccnc1,-4.35% (inactive),
CC/C=C\C/C=C\C/C=C\C/C=C\C/C=C\C/C=C\CCC(=O)O,,50.1 µM (active)
CCOC(C)OCC,1.64% (inactive),
N#Cc1ccc2c(c1)N(CCCN1CCC(O)CC1)c1ccccc1S2,-1.78% (inactive),
CN1C(C(=O)Nc2ccccn2)C(=O)c2sc(Cl)cc2S1(=O)=O (centres undefined),-9.15% (inactive),
CC(C)NCC(O)COc1ccccc1-n1cccc1 (centres undefined),-4.76% (inactive),
O=C1CCC(c2ccccc2)(C2CCN(Cc3ccccc3)CC2)C(=O)N1 (centres undefined),-11.3% (inactive),
NC(N)=NCC1COc2ccccc2O1 (centres undefined),-3.37% (inactive),
CC(CNC(=O)c1cccnc1)NC(=O)c1cccnc1 (centres undefined),-10.2% (inactive),
O.O.O.O.O.O.O.O=S(=O)([O-])[O-].[Co+2],3.5% (inactive),
O=C(O)CC/C=C\CC[C@@H]1[C@@H](N2CCCCC2)[C@@H](O)C[C@@H]1OCc1ccc(-c2ccccc2)cc1,-6.16% (inactive),
Cn1c(O)c(N=NC(N)=S)c2ccccc21,-14.5% (inactive),
CC(C)CCC[C@@H](C)[C@H]1CC[C@H]2[C@@H]3CC[C@@H]4C[C@H](O)CC[C@]4(C)[C@H]3CC[C@]12C,-1.59% (inactive),
COc1ccc2c(=O)c(C)c(-c3ccccc3)oc2c1CN(C)C,-7.13% (inactive),
